Data on 5 molecules can be found in PubChem BioAssay (NCATS).

Assay [1] in a line: qHTS to identify inhibitors of the type 1 interferon - major histocompatibility complex class I in skeletal muscle: primary screen against the NCATS Mechanism Interrogation Plate v5.0 (MIPE) Libary (AID 1347411).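 Further: plate controls were vehicle for no effect and reference inhibitor for full effect; nearly all actives have a fitted effect of over 65% in size.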 The essentials: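 Luminescence from HiBiT-tagged endogenous HLA-B*08:01 served as the MHC class I read-out. CRISPR-engineered C25cl48 human myoblasts received 4.0 ng/ml IFN-beta plus compound for 24 hrs, with an 11-point, 1:3 series topping at 46 uM final.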

Assay [2] is described as follows: Primary qHTS for small molecule stabilizers of the endoplasmic reticulum resident proteome: Secreted ER Calcium Modulated Protein (SERCaMP) assay (AID 1508630). Further: on the % scale 0 is the no-effect control and ±100 the full control effect. Put shortly: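 GLuc-SERCaMP-expressing SH-SY5Y cells, pretreated 16 h with compound, are challenged with thapsigargin to empty ER calcium stores; after 4 h, coelenterazine is added directly to the medium and luminescence is imaged.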

Assay [3] is described as follows: Primary qHTS for inhibitors of nuclear receptor binding SET domain protein 2 (NSD2) in an isogenic RCH-ACV NSD2 p.E1099K mutant (9B) (AID 1645876). Further: potency means the concentration at half of the fitted maximal effect; nearly all actives have a fitted effect of over 70% in size.
Assay [4] in a line: Primary qHTS for inhibitors of nuclear receptor binding SET domain protein 2 (NSD2) in an RCH-ACV wild type WT cells (2C) (AID 1645877). Further: potency means the concentration at half of the fitted maximal effect; nearly all actives have a fitted effect of over 70% in size.
Assay [5] concerns the target Glutathione peroxidase 1 (Homo sapiens) (UniProt P07203). Description: Primary qHTS Assay for Inhibitors of Recombinant Selenoprotein Glutathione Peroxidase 1 (GPX1) (AID 1845191). Further: nearly all actives have a fitted effect of over 65% in size. Put shortly:
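GR-coupled assay: compounds preincubated 30 min at room temperature with GPX1, then reaction started with CHP; final 10 nM GPX1, 1 mM GSH, 0.5 mM CHP, 0.5 mM NADPH, 100 nM GR, 0.01% BSA, pH 7.5 Tris buffer. NADPH fluorescence (340/450 nm) read at 0 and 15 min.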

The target of assay [6] is Phospholipid hydroperoxide glutathione peroxidase GPX4 (Homo sapiens) (UniProt P36969). Description: Primary qHTS Assay for Inhibitors of Recombinant Selenoprotein Glutathione Peroxidase 4 (GPX4) (AID 1845192). Further: on the % scale 0 is the no-effect control and ±100 the full control effect; nearly all actives have a fitted effect of over 65% in size. The following applies: outcome: dose series up to 50 µM unless noted. The essentials: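 GR-coupled assay: recombinant GPX4 preincubated 30 min with compound at room temperature; final 200 nM GPX4, 1 mM GSH, 0.5 mM cumene hydroperoxide, 0.5 mM NADPH, 100 nM GR, 0.01% BSA, pH 7.5 Tris. NADPH fluorescence (340/450 nm) read at 0 and 15 min.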
Sequence of Phospholipid hydroperoxide glutathione peroxidase GPX4 (Homo sapiens) (P36969 whole entry, looked up): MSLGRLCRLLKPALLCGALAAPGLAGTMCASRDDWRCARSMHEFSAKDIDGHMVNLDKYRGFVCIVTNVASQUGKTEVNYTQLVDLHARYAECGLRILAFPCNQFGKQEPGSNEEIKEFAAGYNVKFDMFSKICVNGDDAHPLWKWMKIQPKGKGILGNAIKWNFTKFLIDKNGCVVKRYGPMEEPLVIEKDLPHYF

Assay [7] in a line: qHTS drug screen for cell cycle checkpoint inhibitors in PARPi-resistant BRCA-mutant ovarian cancer cell lines. (AID 1963452; calls by dose curve). Conditions: PEO1/OlaR viability, CellTiter-Glo luminescence, 96 h, stronger effect = lower value. Put shortly: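 PEO1, PEO4 and PEO1/OlaR ovarian cancer cells, 600 per well, exposed 96 h at 37C to a dilution series. Viability read by CellTiter-Glo luminescence, normalized to DMSO and empty wells; activity summarized as Z-AUC.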

Assay [8] deals with Cytochrome P450 1A2 (Homo sapiens) (UniProt P05177). Description: p450-cyp1a2 (AID 410; calls by dose curve;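 further: -100% = full effect of reference inhibitor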). The essentials:
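Luminescent readout of luciferin formed from Luciferin-ME by human CYP1A2; data normalized against complete inhibition by 57 uM furafylline. Enzyme 20nM, substrate 100uM at Km, 100mM KPO4 buffer, 60 min reaction at room temperature.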

Assay [9] concerns the target Glucocorticoid receptor (Homo sapiens) (UniProt P04150). Description: GR-GFP Redistribution (AID 450;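 active means compounds whose dose series gives a full or clear partial fitted curve of increased nuclear translocation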; further: potency means the concentration at half of the fitted maximal effect). Conditions: U2OS GR-GFP nuclear translocation, laser cytometry, 2 h.
For assay [10] the target is unchanged. The assay is described as follows: GR-EFC Redistribution (AID 451; calls by dose curve; further: potency means the concentration at half of the fitted maximal effect). Conditions: CHO-K1 GR-EFC translocation, beta-gal luminescence, 2 h. Put shortly:
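CHO-K1 cells expressing nuclear EA and GR-ED fragments of b-gal; compounds titrated up to 46 uM final, 2 h at 37 C. GR nuclear translocation read as complemented b-gal luminescence after 1 h RT detection.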

Assay [11] deals with Mitogen-activated protein kinase 10 (Mus musculus) (UniProt Q61831). Description: JNK3 AlphaScreen Assay (AID 530; active means well fitted curve in either direction with a large enough effect, not every such curve was filed as active;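 further: kinase came from lysate of stimulated human HepG2 cells; signal reports phosphorylation of biotinylated GST-cJun 1-79 at Ser73 with 10 µM ATP; on the % scale 0 is the no-effect control and ±100 the full control effect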). The essentials: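 Pre-activated (IL-1β/TNFα) JNK3 in HepG2 lysates phosphorylates biotin-GST-cJun(1-79), 10 uM ATP; anti-phospho-cJun(Ser73) AlphaScreen read at room temperature, pH 7.6 Tris buffer. Compounds pre-incubated 15 min as titrations.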
Assay [12] has as its target 3',5'-cyclic-AMP phosphodiesterase 4B (Homo sapiens) (UniProt Q07343). Description: qHTS Assay for Inhibitors of PDE-IV (AID 607; active means well fitted activation curve with a large enough effect in the main read-out, with a control signal flat, not every such curve was filed as active; further: % of control where 0% means no effect). The essentials: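 Live HEK293 cells with a modified cyclic nucleotide-gated (CNG) channel report intracellular cAMP via membrane-potential dye fluorescence (ex 535/em 590 nm). Endogenous PDE-IV was targeted. Compounds were tested at up to 22.9 uM final; RO 20-1724 100 uM served as control.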

The nature of assay [13]: qHTS Assay for Lipid Storage Modulators (AID 1519; calls by dose curve; on activity change, negative = inhibition: on the % scale 0 is the no-effect control and ±100 the full control effect). The following applies: Drosophila S3 cells, BODIPY lipid droplet/cell ratio, laser cytometry, cells loaded with oleic acid. The essentials:
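Cells seeded at 5,000 per well were treated with compounds over a concentration series and loaded with oleic acid (400 uM, as added). Lipid droplet fluorescence (488 nm excitation, 500-530 nm channel) was read by laser-scanning cytometry and normalized to 20 uM Triacsin C.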

Assay [14] deals with Ubiquitin carboxyl-terminal hydrolase 1 (Homo sapiens) (UniProt O94782). The assay is described as follows: Inhibitors of USP1/UAF1: Pilot qHTS (AID 504865).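 Further: rhodamine fluorescence freed from ubiquitin-rhodamine substrate followed over time; top concentration of the series differs between compounds; on the % scale 0 is the no-effect control and ±100 the full control effect; nearly all actives have a fitted effect of over 35% in size.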 Put shortly: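 USP1/UAF1 complex (1nM) preincubated with compound 15 min at room temperature, then Ub-Rho substrate (150nM final) added. Fluorescence read kinetically at 480/540 nm, 6 reads every 60 seconds. Buffer: 50mM HEPES pH 7.8, 0.5mM EDTA, 0.1 mg/ml BSA, 1mM TCEP, 0.01% Tween-20.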
Sequence of Ubiquitin carboxyl-terminal hydrolase 1 (Homo sapiens) (O94782 whole entry, looked up): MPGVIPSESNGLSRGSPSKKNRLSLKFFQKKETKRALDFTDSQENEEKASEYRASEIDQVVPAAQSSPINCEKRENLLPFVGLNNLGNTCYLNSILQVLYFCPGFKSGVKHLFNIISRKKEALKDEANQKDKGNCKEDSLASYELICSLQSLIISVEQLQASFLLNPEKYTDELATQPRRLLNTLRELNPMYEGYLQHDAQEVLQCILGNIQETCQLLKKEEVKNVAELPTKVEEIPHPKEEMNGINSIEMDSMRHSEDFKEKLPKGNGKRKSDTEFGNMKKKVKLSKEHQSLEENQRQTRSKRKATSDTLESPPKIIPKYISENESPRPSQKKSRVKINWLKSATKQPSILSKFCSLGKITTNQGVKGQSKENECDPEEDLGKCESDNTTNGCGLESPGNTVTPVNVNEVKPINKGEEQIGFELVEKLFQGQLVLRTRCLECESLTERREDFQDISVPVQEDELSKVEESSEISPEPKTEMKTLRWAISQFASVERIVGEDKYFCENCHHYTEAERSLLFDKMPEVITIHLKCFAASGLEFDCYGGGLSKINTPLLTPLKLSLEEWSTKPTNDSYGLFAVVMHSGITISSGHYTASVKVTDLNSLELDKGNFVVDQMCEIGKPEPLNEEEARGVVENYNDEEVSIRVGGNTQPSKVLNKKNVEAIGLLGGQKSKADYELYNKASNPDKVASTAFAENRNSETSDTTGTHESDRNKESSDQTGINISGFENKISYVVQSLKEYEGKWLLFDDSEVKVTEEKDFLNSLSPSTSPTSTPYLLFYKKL

The target of assay [15] is DNA dC->dU-editing enzyme APOBEC-3G (Homo sapiens) (UniProt Q9HC16). The assay is described as follows: qHTS for inhibitors of Vif-A3G interactions: Validation (AID 588379). Further: 0% is about no effect. The essentials: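 HeLa cells stably expressing Vif and A3G-eYFP, 700 cells/well, incubated overnight at 37 deg C, then exposed to compound overnight at 37 deg C. Inhibition of Vif-mediated degradation read as increased yellow fluorescence (Ex 488/Em 500-530) by laser-scanning cytometry.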
Sequence of DNA dC->dU-editing enzyme APOBEC-3G (Homo sapiens) (Q9HC16 whole entry, looked up): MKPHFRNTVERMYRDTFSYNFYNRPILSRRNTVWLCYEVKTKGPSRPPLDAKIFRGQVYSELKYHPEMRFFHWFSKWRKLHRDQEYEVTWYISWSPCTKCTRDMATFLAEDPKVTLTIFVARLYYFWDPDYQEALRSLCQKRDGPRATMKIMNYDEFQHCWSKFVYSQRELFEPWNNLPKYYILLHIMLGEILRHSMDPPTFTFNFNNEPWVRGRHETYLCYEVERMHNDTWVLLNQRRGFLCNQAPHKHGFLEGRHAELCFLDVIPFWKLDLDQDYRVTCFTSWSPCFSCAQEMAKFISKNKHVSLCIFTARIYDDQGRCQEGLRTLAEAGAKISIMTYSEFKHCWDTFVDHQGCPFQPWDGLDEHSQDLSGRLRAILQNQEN

The target in assay [16] is Cytochrome P450 3A4 (Homo sapiens) (UniProt P08684). The assay is described as follows: qHTS Assay for Inhibitors and Substrates of Cytochrome P450 3A4 (AID 884). Further: on the % scale 0 is the no-effect control and ±100 the full control effect; nearly all actives have a fitted effect of over 50% in size. Put shortly: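 20 nM human CYP3A4 with 25 uM Luciferin-PPXE (at KM) in 200 mM KPO4, preincubated 10 min with compound; NADPH regeneration started a 60 min RT reaction. Luciferin detected by luminescence, normalized to 57 uM ketoconazole as full inhibition.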
Sequence of Cytochrome P450 3A4 (Homo sapiens) (P08684 whole entry, looked up): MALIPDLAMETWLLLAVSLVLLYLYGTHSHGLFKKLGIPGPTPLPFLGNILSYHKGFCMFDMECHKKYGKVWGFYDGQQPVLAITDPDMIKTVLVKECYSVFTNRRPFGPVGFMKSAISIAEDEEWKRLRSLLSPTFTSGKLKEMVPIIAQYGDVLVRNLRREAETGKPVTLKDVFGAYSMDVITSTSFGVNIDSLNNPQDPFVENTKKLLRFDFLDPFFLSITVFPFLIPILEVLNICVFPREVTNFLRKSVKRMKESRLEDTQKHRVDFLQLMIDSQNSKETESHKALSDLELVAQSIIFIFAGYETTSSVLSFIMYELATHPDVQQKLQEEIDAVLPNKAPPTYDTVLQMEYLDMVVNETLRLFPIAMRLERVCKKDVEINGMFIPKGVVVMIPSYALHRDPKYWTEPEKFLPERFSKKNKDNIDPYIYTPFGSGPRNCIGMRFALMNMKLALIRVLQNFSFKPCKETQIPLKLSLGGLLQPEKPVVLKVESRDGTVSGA

Results filed as inconclusive are left out. Active and inactive are the calls of the source. Unless noted, the call rests on the fitted dose curve; in most records, active means well fitted curve in the direction sought with a large enough effect; inconclusive means small, poorly fitted or top-dose-only effect, or another doubt; inactive means no such curve, though single readings can be large; an effect the other way counts as inactive or inconclusive.

Sequence of Glucocorticoid receptor (Homo sapiens) (P04150 whole entry, looked up): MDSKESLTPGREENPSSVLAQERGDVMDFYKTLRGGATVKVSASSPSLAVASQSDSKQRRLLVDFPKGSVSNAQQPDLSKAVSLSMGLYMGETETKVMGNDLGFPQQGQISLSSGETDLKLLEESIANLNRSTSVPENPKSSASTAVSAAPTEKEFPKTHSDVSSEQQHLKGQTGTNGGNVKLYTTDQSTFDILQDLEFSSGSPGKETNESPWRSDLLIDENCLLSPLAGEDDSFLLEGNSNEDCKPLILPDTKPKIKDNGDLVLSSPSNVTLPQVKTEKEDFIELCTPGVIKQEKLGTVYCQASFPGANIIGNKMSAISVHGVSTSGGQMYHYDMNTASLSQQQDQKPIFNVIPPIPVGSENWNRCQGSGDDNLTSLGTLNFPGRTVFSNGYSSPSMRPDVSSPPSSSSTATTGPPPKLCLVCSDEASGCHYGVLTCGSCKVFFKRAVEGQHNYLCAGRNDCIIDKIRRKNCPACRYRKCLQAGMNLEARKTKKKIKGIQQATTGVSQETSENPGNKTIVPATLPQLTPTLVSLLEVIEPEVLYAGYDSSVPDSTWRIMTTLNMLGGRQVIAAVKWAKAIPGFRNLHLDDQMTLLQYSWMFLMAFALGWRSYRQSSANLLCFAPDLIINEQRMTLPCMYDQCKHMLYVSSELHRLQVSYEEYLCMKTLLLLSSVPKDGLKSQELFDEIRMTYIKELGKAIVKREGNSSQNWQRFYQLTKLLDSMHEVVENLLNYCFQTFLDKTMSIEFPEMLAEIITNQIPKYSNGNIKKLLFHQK
Sequence of Cytochrome P450 1A2 (Homo sapiens) (P05177 whole entry, looked up): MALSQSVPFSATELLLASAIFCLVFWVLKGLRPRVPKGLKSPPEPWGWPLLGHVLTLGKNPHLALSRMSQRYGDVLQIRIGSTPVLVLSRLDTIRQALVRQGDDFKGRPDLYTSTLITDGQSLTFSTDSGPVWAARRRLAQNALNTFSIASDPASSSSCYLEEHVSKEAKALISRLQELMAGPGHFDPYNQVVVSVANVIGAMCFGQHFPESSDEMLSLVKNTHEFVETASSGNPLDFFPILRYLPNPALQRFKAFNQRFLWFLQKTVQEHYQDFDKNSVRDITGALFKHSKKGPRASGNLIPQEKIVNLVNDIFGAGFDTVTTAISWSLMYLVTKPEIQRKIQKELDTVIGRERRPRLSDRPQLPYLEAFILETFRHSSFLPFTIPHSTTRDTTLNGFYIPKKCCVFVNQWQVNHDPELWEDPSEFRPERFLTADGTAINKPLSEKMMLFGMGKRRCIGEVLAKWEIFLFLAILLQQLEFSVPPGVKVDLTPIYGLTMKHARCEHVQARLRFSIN
Sequence of 3',5'-cyclic-AMP phosphodiesterase 4B (Homo sapiens) (Q07343 whole entry, looked up): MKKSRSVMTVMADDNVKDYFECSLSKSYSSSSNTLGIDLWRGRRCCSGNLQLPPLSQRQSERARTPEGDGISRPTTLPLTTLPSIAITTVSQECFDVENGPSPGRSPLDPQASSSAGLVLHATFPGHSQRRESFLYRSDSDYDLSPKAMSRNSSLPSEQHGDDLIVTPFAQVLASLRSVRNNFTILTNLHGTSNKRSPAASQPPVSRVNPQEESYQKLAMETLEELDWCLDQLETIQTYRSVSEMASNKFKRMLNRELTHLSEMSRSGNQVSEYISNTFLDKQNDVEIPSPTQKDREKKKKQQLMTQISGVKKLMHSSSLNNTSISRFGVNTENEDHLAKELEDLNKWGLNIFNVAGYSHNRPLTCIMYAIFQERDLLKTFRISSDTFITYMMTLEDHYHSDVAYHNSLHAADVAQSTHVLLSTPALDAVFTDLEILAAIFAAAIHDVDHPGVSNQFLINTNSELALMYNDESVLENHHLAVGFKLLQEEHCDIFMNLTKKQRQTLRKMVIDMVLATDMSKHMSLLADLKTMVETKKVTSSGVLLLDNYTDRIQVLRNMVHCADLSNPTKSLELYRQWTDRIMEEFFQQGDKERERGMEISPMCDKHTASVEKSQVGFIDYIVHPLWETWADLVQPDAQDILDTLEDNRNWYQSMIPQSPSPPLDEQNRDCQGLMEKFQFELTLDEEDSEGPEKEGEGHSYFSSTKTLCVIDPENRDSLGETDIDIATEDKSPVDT
Sequence of Glutathione peroxidase 1 (Homo sapiens) (P07203 whole entry, looked up): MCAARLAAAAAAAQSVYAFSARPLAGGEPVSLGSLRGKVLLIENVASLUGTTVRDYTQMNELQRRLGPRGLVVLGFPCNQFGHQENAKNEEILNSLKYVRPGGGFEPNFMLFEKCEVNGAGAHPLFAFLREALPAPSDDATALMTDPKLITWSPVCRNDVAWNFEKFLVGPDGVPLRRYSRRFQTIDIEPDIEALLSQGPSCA

For the molecule `COc1ccc2c(c1)CC[C@@H]1[C@@H]2CC[C@]2(C)[C@@H](NCCCCCCN3C(=O)C=CC3=O)CC[C@@H]12`, the Potency result in assay [1], in assay [2], in [5] and in [6] was “inactive” each time. Moreover, the figures for the Potency in assay [3] and in assay [4] were 13.2 µM (active) and 5.25 µM (active), respectively. Besides, the Z-AUC is 0.11 (inactive) in assay [7], 0.00217 in assay [7] (measured here: PEO1 parental Z-AUC) and 0.205 in [7] (measured here: PEO4 Z-AUC).

Consider `NCCC(=O)O`, for which the Potency entry in assay [8], in assay [11], in assay [12], in assay [14], in assay [15] and in assay [2] was “inactive” throughout. The Potency in assay [9] and in assay [10] was > 46 µM (inactive) each time. For the same molecule, the activity change, negative = inhibition in assay [13] (at 57.5 µM (top of the series)) is -2.51% (inactive). The values for the max response in assay [13] (measured here: cell count channel max response) and in [13] (measured here: lipid channel max response) were -17.6% and -21.9%, respectively.

For `NC(N)=NCCC[C@H](NC(=O)[C@@H](N)Cc1ccc(O)cc1)C(=O)O`, the activity change, negative = inhibition in [2] is -11.6% [at 3.88 µM] (inactive).

As for `CC(C)[C@@H]1C(=O)N(S(C)(=O)=O)[C@H]2CCN(C(=O)/C=C\CN3CCCCC3)[C@@H]12`, the Potency result in assay [8], in assay [11], in assay [12], in [14], in [15] and in assay [2] was “inactive” throughout. Also, the Potency in assay [9] and in assay [10] was > 46 µM (inactive) throughout.

As to `CN1c2cc3c(cc2N=C(c2ccc(C(=O)O)cc2)c2ccccc21)C(C)(C)CCC3(C)C`, the Potency entry in assay [16] and in assay [2] was “inactive” each time.
